Experimental findings from ChEMBL document CHEMBL4513216, “Probing the Open Global Health Chemical Diversity Library for Multistage-Active Starting Points for Next-Generation Antimalarials” (ACS Infect Dis, 2020) are described below.

SMILES strings stand for the structures. Hit rate of the full screen: of about 68,000 compounds, about 2,700 (4%) showed an effect of 50% or more. This excerpt belongs to a sample that is enriched for strong results.

The subject of this assay is Plasmodium berghei. Put plainly: Screen against P. berghei liver stage (PbLuc), transformed with Luciferase, at 2uM. The assay is classed as functional, HepG2. The conditions noted are these: tested at 2 uM.
Take `CN1CCCCCC1C(=O)NCCCn1ncc2ccccc21` (stereo unspecified): the INHIBITION is given as 54.78%.

As to `CC(C)N1CCC(CC(=O)N2CCN(Cc3nccn3C)CC2)CC1`, the INHIBITION is listed as 29.41%.

Regarding `CSc1nc2ncc3c(=O)n(C)ccc3n2n1`, the INHIBITION was determined as 19.49%.

On to `Cc1ccc(S(=O)(=O)NC[C@H]2OC[C@@H](NCc3ccncc3)[C@@H]2O)cc1`, for which the INHIBITION turned out to be 16.47%.

In the case of `Cc1cccc(S(=O)(=O)N2CSCC2C(=O)NC(C)(C)C)c1` (stereo unspecified), the INHIBITION came out at 55.18%.

As for `Cc1nc(C)n(CC2CCCCN2CC(=O)NC(C2CC2)C2CC2)n1` (stereo unspecified), the INHIBITION is listed as 17.75%.

As to `Cc1ccc(-c2cc(C)nc(C3CCCN3S(C)(=O)=O)n2)cc1` (stereo unspecified), the INHIBITION is given as 16.87%.

Take `CN1CCN(c2cnn(CCn3cccn3)c(=O)c2)CC1`: the INHIBITION turned out to be 26.14%.

As to `CCN1CCN(C(=O)CCc2c(C)noc2Cl)CC1`, the INHIBITION stood at -61.5%.

In the case of `CCc1ccc(C(=O)NC2CCN(c3cnn(C)c3)C2=O)o1` (stereo unspecified), the INHIBITION is on record as 26.65%.

As to `Cc1cnn(CCNCC(=O)Nc2ccc(Cl)cn2)c1`, the INHIBITION is reported as -1.56%.

On to `Cc1nc(C(=O)N2CCOC(Cc3ccc(F)cc3)C2)co1` (stereo unspecified), for which the INHIBITION worked out at 51.45%.

For `Cc1nonc1C(=O)N1CCc2c(ncn2CCc2ccccc2)C1`, the INHIBITION was 17.2%.

As to `CN(C)Cc1nnc(C2CCCN(c3ncccc3F)C2)n1C` (stereo unspecified), the INHIBITION is on record as 6.39%.

Consider `CC(C)=CCCC(C)CN1CCC(n2cc(CO)nn2)CC1` (stereo unspecified), for which the INHIBITION worked out at 55.66%.

Consider `COc1ccc(-n2cc3nc(N4CCCC4)[nH]cc-3c2=O)cc1Cl`, for which the INHIBITION stood at 26.03%.

On to `C=C(C)CNc1ccc(C(=O)N(CC)Cc2nccn2C)cn1`, for which the INHIBITION was -13.51%.

For `CCc1nnc(SCC(=O)N2CCc3[nH]nc(C4CCC4)c3C2)o1`, the INHIBITION is 66.4%.

On to `CC(C)n1cnc2c(N3CCCC3)nc(C3CCNCC3)cc21`, for which the INHIBITION amounted to 14.39%.

For `COc1ccc(C)cc1-n1c(COC(C)C)n[nH]c1=O`, the INHIBITION is given as -19.78%.

For the compound `Cn1cc(N2CCC(NC(=O)c3ccccc3F)C2=O)cn1` (stereo unspecified), the INHIBITION is reported as 63.1%.

`Cc1ncc2c(n1)CN(Cc1nnc(-c3ccccc3)o1)CC2`: the INHIBITION is reported as 33.5%.

For the compound `O=C(c1cccs1)N1CC[C@H]2C[C@@H](c3nnc(C4CC4)o3)O[C@@H]2C1`, the INHIBITION was 31.41%.

On to `CC(C)c1noc(C(C)N2CCN(Cc3cccs3)CC2)n1` (stereo unspecified), for which the INHIBITION is on record as 41.76%.

In the case of `CC(C)NC(=O)CC(C)NCc1ccc(F)cc1Cl` (stereo unspecified), the INHIBITION came to 40.64%.

`O=S(=O)(c1ccc(F)cc1)n1cc(Cl)cn1`: the INHIBITION is reported as -0.9%.

Consider `NC(=O)c1cc(-n2cc(-c3cccc(C(=O)O)c3)cn2)cs1`, for which the INHIBITION came out at 29.13%.

`O=C1CCC2(CCN(Cc3cscn3)CC2)CN1CCCO`: the INHIBITION is listed as -8.8%.

Turning to `Cc1ncc2c(n1)CN(Cc1nc(Cc3ccccc3)no1)CC2`, the INHIBITION is listed as -54.44%.

Regarding `O=C(NCCn1ccnc1)N1CCN(Cc2cccs2)CC1`, the INHIBITION came out at -68.26%.

Regarding `COc1cc(OC)cc(C(=O)NCc2nn(C)c3c2COCC3)c1`, the INHIBITION was -63.73%.

For the compound `Cc1ccc(CNC(=O)CN2C=Nc3ccccc3S2(=O)=O)s1`, the INHIBITION amounted to 3.86%.

As to `O[C@H]1CCN(CC2CC2)[C@H]1Cc1ccncc1`, the INHIBITION was 55.7%.

For `CN(Cc1nc2c(cnn2C)c(=O)[nH]1)Cc1ccco1`, the INHIBITION is listed as 27.5%.

For `CC(C)(C)OC(=O)N1CC(CC(=O)NCc2ccsc2)C1`, the INHIBITION was 2.9%.

For the compound `C[C@@H]1C(=O)NC[C@H]2CN(Cc3ccsc3)C[C@H]21`, the INHIBITION worked out at -66%.

For `Cn1[nH]c(C2CC2)c(-c2ccc3c(c2)OCO3)c1=N`, the INHIBITION worked out at 58.6%.

For the compound `N#CCCNC(=O)CSc1ccc(F)cc1F`, the INHIBITION amounted to 21.22%.

On to `Cc1n[nH]c(C)c1CC(=O)NCCc1ccccc1`, for which the INHIBITION was found to be 25.21%.

For the compound `Cc1cc(C)cc(CCC(=O)N(C)CCc2cn[nH]c2)c1`, the INHIBITION is recorded as -4.26%.

Regarding `CN(Cc1cccnc1)CC1CCCN1c1cccnn1` (stereo unspecified), the INHIBITION is reported as 33.31%.

As to `COc1cccc(-c2noc(C3CCN(Cc4cccs4)C3)n2)c1` (stereo unspecified), the INHIBITION is on record as 11.1%.

On to `CC(NC(=O)CSCC(N)=O)c1ccc(Oc2ccccc2)cc1` (stereo unspecified), for which the INHIBITION turned out to be 29.97%.

On to `COc1ccccc1N1CCN(Cc2nc(C)c(C)o2)CC1`, for which the INHIBITION worked out at -63.57%.

Turning to `CCN(Cc1ccco1)C(C)c1nc(C(C)(C)C)no1` (stereo unspecified), the INHIBITION amounted to 33.78%.

For the compound `CN(Cc1ccncc1)C1COC2(CCN(Cc3cccs3)CC2)C1` (stereo unspecified), the INHIBITION is recorded as -3.11%.

Turning to `Cc1ccc2c(c1)CN(CC(=O)NCCc1ccc(F)cc1)CC(C)O2` (stereo unspecified), the INHIBITION is -16.71%.

Regarding `CC(C)=CCN1C[C@@H]2CC[C@H]1CN(S(=O)(=O)c1cccnc1)C2`, the INHIBITION amounted to 54.75%.

Consider `CCN(CC)CCNC(=O)c1nn(CC)cc1Cl`, for which the INHIBITION is reported as 54.07%.

`Cc1cnc(N2CCC3(CC(=O)N(Cc4csc(C)n4)C3)C2)nc1` (stereo unspecified): the INHIBITION is listed as 25.43%.

`COCC(=O)N1CCC2(C1)c1ccccc1S(=O)(=O)N2CC1CC1` (stereo unspecified): the INHIBITION was -11.81%.

In the case of `COCCNC(=O)C1(Cc2ccccc2-c2ccncc2)CCOCC1`, the INHIBITION turned out to be 52.82%.

As for `O=C(c1ccc2c(c1)OCCO2)N1CCCC(n2ccnc2)C1` (stereo unspecified), the INHIBITION stood at 78.98%.

With `CS(=O)(=O)N1CCCC(Cc2ccnc(Nc3ccccn3)c2)C1` (stereo unspecified), the INHIBITION is 3.38%.

With `COc1ccc(CC2CN(C(=O)c3coc(C)n3)CCO2)cc1` (stereo unspecified), the INHIBITION stood at -10.03%.

In the case of `COCC(=O)N1CCC(Oc2cccc(C)c2)CC1`, the INHIBITION is listed as 58.53%.

In the case of `OCCOCc1n[nH]c2c1CN(Cc1cccs1)C2`, the INHIBITION is reported as 52.74%.

Take `COCC(=O)N1CCC(C(=O)Nc2ccc(C(C)=O)cc2)CC1`: the INHIBITION is 10.64%.

Turning to `Cc1cc(N2CCCC2c2cc(Nc3cnccn3)nc(C)n2)ncn1` (stereo unspecified), the INHIBITION is reported as 43.23%.

On to `CCc1ccc(-c2c(C)c(-c3cnn(C)c3)nc(N)c2C#N)o1`, for which the INHIBITION is 49.25%.

Turning to `Cc1cc(C)n(CC2CN(Cc3nc(C4CC4)no3)CCO2)n1` (stereo unspecified), the INHIBITION is listed as 37.31%.

With `Cc1cc(C(=O)N2CCN(CC(O)Cn3cccn3)CC2)c(C)o1` (stereo unspecified), the INHIBITION is on record as 12.62%.

For `CC(C)CNC(=O)CCN1C(=O)CCc2cc(F)ccc21`, the INHIBITION came out at 55.39%.

Regarding `c1cnc(N2CCC3(CCN(CC4CCOC4)CC3)CC2)nc1` (stereo unspecified), the INHIBITION turned out to be 42.27%.

For `Fc1ccc(C2CN(CCc3ccncc3)CCO2)cc1` (stereo unspecified), the INHIBITION is on record as 13.26%.

On to `COC(=O)c1ccc(/C=C/c2ncc(C(=O)O)s2)cc1`, for which the INHIBITION is -39.34%.
